# Assay outcomes: PubChem, several laboratories
# HIF-2a inh – blocks HIF-2a reporter activity; 786-0 RCC cells HIF-2a reporter, luciferase luminescence, overnight; inhibition, % at 18.8 µM; actives 0.72% (n = 360,000); AID 624352;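 active means inhibition of the luminescence signal of 40% or more relative to plate controls, in a single-dose primary screen at 18.75 µM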
# KKLEB tox – CF airway cell cytotoxicity counter-screen; KKLEB CF airway cells viability, ATPlite luminescence, overnight; active compounds read low; cells stimulated with P. aeruginosa culture filtrate; activity change (cytotoxicity), % at 5 µM; actives 0.36% (n = 360,000);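 active means corrected activity change at or below -50% at 5 µM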
# PAX8 inh HTS – inhibitors of PAX8 transcriptional activity in RMG-I cells. RMG-I TPO-luciferase reporter, SteadyGlo, 24 h. actives 1.2% (n = 360,000). inhibition, % at 12.6 µM. AID 652154;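 active means mean replicate inhibition at least 60% with every replicate also reaching 60%; inconclusive means only one of the two criteria is met; inactive means mean below 60% and not all replicates reaching 60%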;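 further: luciferase light reporting Pax8 driven TPO promoter activity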
# CF NFkB block – inhibitors of cystic fibrosis induced NF-kB; KKLEB NF-kB-GFP reporter, PAF-induced, GFP fluorescence overnight; actives 0.86% (n = 360,000); inhibition, % at 5 µM;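 active means at least 50% inhibition at 5 µM, scaled per plate between neutral and stimulator controls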;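 further: PAF is a Pseudomonas aeruginosa culture filtrate used as stimulus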
# EWS-Fli block – blocks EWS/Fli oncoprotein-driven transcription; A673 NR0B1-luciferase reporter, viability-normalised; inhibition, % at 12.6 µM; actives 0.67% (n = 350,000);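 active means mean inhibition of at least 50% after viability correction, with every replicate also passing that limit; inconclusive means mean reaches 50% but only one of two replicates passes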;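 further: firefly luciferase signal divided by Alamar Blue viability fluorescence both relative to DMSO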
# A number is an active result; i = inactive; ? = inconclusive; nt = not tested or not shown; ! = not confirmed by another sample. Only some compounds are listed: those with a hit (about 2.1% of all), similar ones and a draw of the others.
SMILES,HIF-2a inh,KKLEB tox,PAX8 inh HTS,CF NFkB block,EWS-Fli block
Nc1cc2nc3ccccc3oc-2cc1=O,i,i,nt,53,i
Cn1cnc2nc(Cl)nc(Cl)c21,i,i,80.3,i,i
C[C@@H]1CCCCO[C@H](CN(C)Cc2ccc(C(F)(F)F)cc2)[C@@H](C)CN([C@@H](C)CO)C(=O)c2cc(NS(=O)(=O)c3ccccc3)ccc2O1,nt,nt,88,nt,i
Cc1ccc(S(=O)(=O)CCC(=O)Nc2cc(C)on2)cc1,i,i,i,i,i
COc1ccccc1C#Cc1ccc([C@@H]2[C@H](C#N)N(C(=O)C3CCCCC3)[C@H]2CO)cc1,nt,nt,i,nt,nt
CO[C@@H](CN(C)C(=O)c1ccccc1F)[C@H](C)CN([C@@H](C)CO)S(=O)(=O)c1ccc(F)cc1,nt,nt,nt,nt,i
COc1cc2ccnc(C=NO)c2cc1OC,i,i,i,i,i
COc1ccc(CNC(=O)C[C@H]2C=C[C@@H](NS(=O)(=O)c3cccc(OC)c3)[C@@H](CO)O2)cc1,nt,nt,nt,nt,i
Cc1ccccc1Nc1nc(-c2cccnc2)nc2ccccc12,i,i,i,i,i
CC1=NN(C(N)=S)C(=O)C1N=Nc1cccc(C(=O)O)c1 (stereo unspecified),46,i,i,i,i
C=CC1c2cc(OC)c(OC)cc2CC(C)N1Cc1ccc(OC)cc1 (stereo unspecified),nt,nt,i,nt,56
CC(C)CCCCCCCCCCCCC(=O)NCC(=O)NC1C(C)OC(Nc2ncnc3nc[nH]c23)C(O)C1O (stereo unspecified),79,i,106,83,i
Clc1ccc(Nc2ncnc3ccc(Br)cc23)cc1,i,i,nt,73,nt
Cc1ccccc1-c1ccccc1[C@H]1[C@@H](C#N)N(C(=O)c2ccccc2)[C@@H]1CO,nt,nt,nt,nt,i
CC1=NNC(=O)/C1=C\c1cn(-c2ccccc2)nc1-c1cccs1,94.0,i,i,111.8,77.4
C[C@H](CO)N1C[C@H](C)[C@@H](CN(C)C(=O)CN(C)C)Oc2cc(C#CCC3CCCC3)ccc2S1(=O)=O,nt,nt,i,nt,i
O=C(NC1CCCc2c1cnn2-c1cc(F)cc(F)c1)c1ccccn1 (stereo unspecified),i,i,i,i,nt
C[C@H]1CN([C@@H](C)CO)C(=O)Cc2cc(NC(=O)CCN3CCOCC3)ccc2O[C@@H]1CN(C)C(=O)Nc1ccc2c(c1)OCO2,nt,nt,i,nt,i
CCN(CC)c1ccc(/C=N/NC(=O)c2nnn(-c3nonc3N)c2C(C)C)c(O)c1,i,i,85.3,i,nt
CO[C@H]1CN(C)C(=O)c2ccc(NC(=O)c3ccc(F)cc3)cc2OC[C@H](C)N(C(=O)CC2CC2)C[C@H]1C,nt,nt,nt,nt,i
Cn1c(=O)[nH]c(=O)c2c1nc(N1CCNCC1)n2Cc1ccccc1,i,i,i,i,i
c1ccc(-n2ncc3c(N4CCCCC4)ncnc32)cc1,i,i,i,i,75
C[C@@H]1CN([C@@H](C)CO)C(=O)c2cc(NC(=O)Cc3cn(C)c4ccccc34)ccc2O[C@H]1CN(C)S(=O)(=O)c1cn(C)cn1,nt,nt,nt,nt,i
Cc1ccc(S(=O)(=O)Nc2cccc3c2O[C@H](CN(C)S(=O)(=O)c2ccc(F)cc2)[C@@H](C)CN([C@H](C)CO)C3=O)cc1,nt,nt,i,nt,i
COc1ccccc1/C=C/C=C1\Oc2c(ccc(O)c2CN(C)C)C1=O,i,i,i,i,i
SMILES,HIF-2a inh,KKLEB tox,PAX8 inh HTS,CF NFkB block,EWS-Fli block
O=C1C(=O)c2cccnc2-c2ncccc21,90,-83,107,90,i
CCCCCCCCSC1=CC(=O)C(OC)=C(OC)C1=O,i,i,i,63,i
O=C(O)c1ccccc1NC(=O)C1CCCO1 (stereo unspecified),i,i,nt,i,nt
COc1ccc(C#Cc2ccc([C@H]3[C@@H](CO)N4CCCCN(C(=O)Nc5cccc(F)c5)C[C@H]34)cc2)cc1,nt,nt,76,nt,i
O=C(NC1CCCC1)N1CC(=O)N2[C@H](CO)[C@H](c3ccc(-c4cccc(F)c4)cc3)[C@@H]2C1,nt,nt,i,nt,i
CO[C@@H]1CN(C)C(=O)c2cc(NC(=O)Cc3ccccc3)ccc2OC[C@@H](C)N(CC2CC2)C[C@H]1C,nt,nt,i,nt,i
COc1ccc(NC(=O)N(C)C[C@H]2OCCCC[C@@H](C)Oc3ccc(NC(=O)Nc4ccc(C(F)(F)F)cc4)cc3C(=O)N([C@@H](C)CO)C[C@@H]2C)cc1,nt,nt,77,nt,i
O=C(O)CCCN1C(=O)/C(=C\c2ccco2)SC1=S,55,i,i,i,i
CCCC(=O)N1CC2(CCN(C(=O)CC3CC3)CC2)c2c(n(C)c3cc(OC)ccc23)[C@@H]1CO,nt,nt,nt,nt,i
Cc1ccnc2c1ccc1cccnc12,i,i,80,i,i
C[C@H]1CN([C@@H](C)CO)S(=O)(=O)c2ccc(C#CCC3CCCC3)cc2O[C@H]1CN(C)C(=O)CN(C)C,nt,nt,64,nt,i
COc1cccc(S(=O)(=O)N2C[C@@H]3N[C@H](C2)C3c2ccc(/C=C/c3ccccc3)cc2)c1 (stereo partly specified),nt,nt,92!,nt,i
C[C@H](CO)N1C[C@H](C)[C@@H](CN(C)S(=O)(=O)c2ccc(Cl)cc2)Oc2c(NC(=O)c3nc4ccccc4s3)cccc2C1=O,nt,nt,72,nt,i
COc1ccc2oc(C)c(C(=O)c3ccc([N+](=O)[O-])cc3)c2c1,i,i,93,i,i
CCC(=O)N1CC2(C1)CN(C(=O)Nc1ccccc1F)[C@H](CO)c1[nH]c3cc(OC)ccc3c12,nt,nt,nt,nt,i
N/C(=N\OC(=O)c1cc(Br)ccc1Cl)c1ccccn1,i,i,i,i,i
O=C(CN1CCOCC1)NCC[C@@H]1CC[C@@H](NC(=O)Cc2ccccn2)[C@@H](CO)O1,nt,nt,i,nt,i
C=CCOc1ccc(C(=O)/C=C2/C(=O)Nc3ccccc32)cc1,i,i,i,i,i
C[C@@H]1CCCCO[C@@H](CN(C)Cc2ccc(C(F)(F)F)cc2)[C@@H](C)CN([C@@H](C)CO)C(=O)c2cc(NC(=O)C3CCCCC3)ccc2O1,nt,nt,i,nt,i
CCOCC(=O)NC1CCc2cc(OC)c(OC)c(OC)c2-c2ccc(SC)c(=O)cc21 (stereo unspecified),i,i,86,i,?
COc1ccc2c3c([nH]c2c1)[C@H](CO)N(S(C)(=O)=O)CC31CN(C(=O)c2ccncc2)C1,nt,nt,nt,nt,i
C[C@@H]1CN([C@H](C)CO)C(=O)c2cc(NS(=O)(=O)c3ccc(Cl)cc3)ccc2O[C@@H](C)CCCCO[C@H]1CN(C)Cc1ccc(Cl)c(Cl)c1,nt,nt,112.8,nt,i
C[C@@H]1CN([C@H](C)CO)C(=O)c2cc(-c3cccnc3)cnc2O[C@H]1CN(C)Cc1ccc(-c2ccccc2)cc1,nt,nt,nt,nt,57
COc1ccc(S(=O)(=O)Nc2ccc3c(c2)C(=O)N([C@@H](C)CO)C[C@H](C)[C@@H](CN(C)S(=O)(=O)c2ccccc2)OCCCC[C@@H](C)O3)cc1,nt,nt,i,nt,i
CC(=O)Nc1ccc(CNc2ncnc3ccc(-c4c(C)noc4C)cc23)cc1,i,i,i,i,70
